TDP1 cell CPT – DT40-hTDP1 cell growth loss with CPT | chicken DT40 Tdp1-/-;hTDP1 cells + 20 nM CPT, ATP luminescence, 48 h | Potency, µM (top dose mostly 46.2 µM), for inactives: top-dose activity change, negative = growth inhibition, hits mostly inhibitors | 420,000 compounds, 12% hits | AID 686979; note: potency is the fitted concentration of half-maximal effect; nearly all actives have a fitted effect of over 55% in size
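Chicken DT40 Tdp1-/- cells stably complemented with human TDP1 were seeded at 400 cells/well in medium containing 20 nM camptothecin, exposed to pin-transferred compounds, and grown at 37 °C for at least 48 hr. Viability was read as ATP luminescence.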
HT1080 IDH1KD tx – kills HT-1080 cells with IDH1 knockdown. HT-1080 IDH1 knockdown viability, ATP luminescence, 48 h. Potency, µM (series often up to 46.1 µM), inactives show top-dose activity, negative = toxicity, actives largely listed as cytotoxic. 360,000 compounds, 2% hits;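 note: potency is the fitted concentration of half-maximal effect; 0% = DMSO wells and -100% = cell-free medium wells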
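CellTiter-Glo luminescence after 48 h compound exposure at 37 degrees C of IDH1-knockdown HT-1080 cells in 5% FBS RPMI. %Activity scaled between DMSO wells and cell-free media wells, with curves fitted and assigned curve classes.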
ALOX12 inh – blocks human arachidonate 12S-lipoxygenase. purified 12hLO, xylenol orange hydroperoxide absorbance. Potency, µM (titrated, usually from 108 µM), for inactives: top-dose activity change, negative = inhibition, hits mostly inhibitors. AID 1671190. 580,000 compounds, 1.1% hits. P18054; note: potency is the fitted concentration of half-maximal effect
Target sequence (P18054 whole entry, looked up): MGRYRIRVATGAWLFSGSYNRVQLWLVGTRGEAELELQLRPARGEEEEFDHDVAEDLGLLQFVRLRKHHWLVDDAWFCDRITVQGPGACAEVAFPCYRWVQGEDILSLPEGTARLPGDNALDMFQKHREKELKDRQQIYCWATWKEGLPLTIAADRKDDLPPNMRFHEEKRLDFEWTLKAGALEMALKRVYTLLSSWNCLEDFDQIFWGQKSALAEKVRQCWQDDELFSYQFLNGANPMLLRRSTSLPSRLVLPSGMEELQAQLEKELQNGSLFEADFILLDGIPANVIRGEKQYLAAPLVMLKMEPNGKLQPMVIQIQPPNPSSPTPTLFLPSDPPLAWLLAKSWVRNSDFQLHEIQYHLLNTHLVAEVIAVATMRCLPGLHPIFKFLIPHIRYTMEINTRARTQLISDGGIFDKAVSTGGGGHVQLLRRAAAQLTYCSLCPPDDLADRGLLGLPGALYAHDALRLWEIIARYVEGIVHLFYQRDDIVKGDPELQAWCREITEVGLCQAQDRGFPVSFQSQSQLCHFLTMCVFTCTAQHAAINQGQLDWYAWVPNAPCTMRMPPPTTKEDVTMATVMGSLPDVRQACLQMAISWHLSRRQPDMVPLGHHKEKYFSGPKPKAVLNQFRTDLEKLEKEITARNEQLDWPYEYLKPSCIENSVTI
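Purified human 12hLO at 150 nM in 25 mM Hepes, 0.01% Triton X-100, pH 7.0, preincubated 15 min at room temperature with compound. Reaction started with 40 uM arachidonic acid, 30 min at room temperature. Hydroperoxide measured by Fe-xylenol orange, 573/405 nm absorbance ratio.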
HT1080NT lethal – kills 2HG-producing HT-1080-NT fibrosarcoma cells; AID 686970; HT-1080-NT fibrosarcoma viability, CellTiter-Glo ATP luminescence, 48 h; 360,000 compounds, 1.6% hits; Potency, µM (highest dose often 46.1 µM), for inactives: top-dose activity, negative = less viability, most hits filed as cytotoxic;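 note: NT is the 2HG producing partner of a matched IDH1 knockdown line; potency is the fitted concentration of half-maximal effect; 0% = DMSO-treated cells and -100% = media-only wells without cells; nearly all actives have a fitted effect of over 55% in size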
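750 cells/well, RPMI + 5% FBS; 2 h settle, compound pin-transfer, 48 h at 37 degrees C. CellTiter-Glo 10 min RT, luminescence. Normalized to DMSO and media-only wells.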
DT40 TDP1 no CPT – qHTS for Inhibitors of human tyrosyl-DNA phosphodiesterase 1 (TDP1): qHTS in cells in absence of CPT; DT40 Tdp1-/- hTDP1 cells, no CPT, ATP luminescence, 48 h; Potency, µM (top dose mostly 46.2 µM), without a hit: top-dose activity change, negative = growth inhibition, hits mostly inhibitors; 420,000 compounds, 15% hits; AID 686978, 2013; note: potency is the fitted concentration of half-maximal effect; nearly all actives have a fitted effect of over 55% in size
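Chicken DT40 Tdp1-/- cells complemented with human TDP1, screened without camptothecin (DMSO vehicle only), 400 cells/well. Compounds pin-transferred, cells incubated at 37 °C for at least 48 hr. Growth read as ATP-dependent luminescence (CellTiter-Glo, 30 min at RT).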
IL1B secr inh – inhibitors of inflammasome signaling (IL-1 beta secretion) | THP-1 LPS/ATP IL-1B secretion, AlphaLISA, 16 h; stronger effect = lower value | 360,000 compounds, 4.7% hits | activity change, % at 57.5 µM; in the data active = activity change below about -50%; inconclusive = mostly about -30% to -49%
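Secreted IL-1B measured by AlphaLISA bead assay after 16 h compound exposure of THP-1 cells; compounds (final up to 57.5 uM) added 1 h before LPS (250 ng/mL) and ATP (1.25 mM) stimulation; lower signal means less secretion.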
Numbers without * were called inactive; ? = inconclusive; · = not tested or not shown; [ ] = remark or other dose. Only a selection was taken, and hits are over-represented in it overall. Unless noted, calls come from the whole dose curve; as a rule, active = well fitted curve in the direction sought with a large enough effect; inconclusive = small, poorly fitted or top-dose-only effect, or another doubt; inactive = no such curve, though single readings can be large; an effect the other way counts as inactive or inconclusive. Unless noted, % is set by controls: 0 for no effect and ±100 for the full control effect.

SMILES | TDP1 cell CPT | HT1080 IDH1KD tx | ALOX12 inh | HT1080NT lethal | DT40 TDP1 no CPT | IL1B secr inh
COc1ccc(OCC(=O)Sc2ccc(C)cc2)cc1 | ? | -6% | -23% | 0% | 23µM* | -18
CCCCn1c(CCCNC(=O)c2ccco2)nc2ccccc21 | ? | -1% | 0% | -9% | 15µM* | 36
CC(NC(=O)CCc1cccs1)C1CCCO1 (configuration not stated) | · | · | -21% | · | · | ·
N#Cc1sc2nc(-c3ccccc3)cc(-c3ccco3)c2c1N | 18µM* | -4% | ? | -7% | ? | -9
CCN1CCN(Cc2ccc(NC(=O)c3ccc(C)c(NC(=O)c4ccno4)c3)cc2C(F)(F)F)CC1 | 13µM* | -10% | -57% | -14% | 6.5µM* | -65*
N#CC(C(=O)c1ccc(SC(F)F)cc1)c1ccccn1 (configuration not stated) | · | · | -6% | · | · | ·
Cc1ccc(NC(=O)c2oc3ccccc3c2NC(=O)C2CCCO2)cc1C (configuration not stated) | 10µM* | -22% | 0% | -30% | 8.2µM* | -5
N#CCc1ccnc2ccccc12 | ? | 5% | -29% | -1% | -19% | -20
CCOC(=O)c1c(CS(=O)(=O)c2ccccc2)n(C)c2cc(Br)c(O)c(CN(C)C)c12 | 15µM* | -5% | -7% | -11% | 13µM* | -15
Cc1cc(NC(=O)CN2C(=O)/C(=C/c3cccc(Br)c3)SC2=S)no1 | -24% | 2% | -11% | -2% | ? | 13
CCC(C(=O)NCc1cc2c(cc1OC)CCC2)n1cccn1 (configuration not stated) | · | · | 15% | · | · | ·
CCc1ccc(NC(=O)C2CCN(S(=O)(=O)c3c(C)noc3/C=C/c3cccs3)CC2)cc1 | ? | · | -12% | · | 18µM* | ·
CCN(CC)CCNC(=O)c1ccc2c(c1)sc1nc(-c3ccc(F)cc3)cn12 | 5.8µM* | · | ? | · | 3.3µM* | ·
CC(C)C(=O)N(Cc1cc2ccccc2[nH]c1=O)C(C)(C)C | -18% | 2% | 0% | 21% | 21µM* | 11
O=C(CCc1ncc(-c2ccccc2F)o1)N1CCN(S(=O)(=O)c2ccccc2Cl)CC1 | · | · | -4% | · | · | ·
O=C(C[C@@H]1C/C=C/CC[C@H](Cc2ccc(F)cc2)C(=O)O[C@H](c2ccccc2)CNC1=O)NCCO | -1% | -1% | 36% | 14% | -10% | -2
COC(=O)[C@H]1[C@H]2C[C@@H]3c4[nH]c5cc(OC)ccc5c4CCN3C[C@H]2C[C@@H](OC(=O)COc2ccc(OC)cc2)[C@@H]1OC | -4% | · | · | · | -21% | ·
CC(C)NC(=O)c1ccccc1CSc1nc2ccccc2o1 | · | · | -26% | · | · | ·
CO/N=C/NC(=O)NOCc1ncc(C(F)(F)F)cc1Cl | -10% | 0% | 0% | -2% | 0% | -11
CN(C)c1ccnc(Nc2ccccc2)c1C#N | -9% | 14% | -20% | 13% | -8% | 9
Cc1nn(CCC(=O)NNC(=S)Nc2ccccc2)c(C)c1Br | -14% | 14% | -12% | ? | -26% | 3
CSc1ccc(C2c3[nH]c4ccccc4c3CCN2C(=O)CCc2ccccc2)cc1 (configuration not stated) | -18% | · | -17% | · | -21% | ·
CCOc1cc(C(=O)Nc2ccc(-c3nc4ccccc4s3)cc2Cl)cc(OCC)c1OCC | ? | · | -11% | · | 23µM* | ·
CN(C)c1ccc(N=C/C=C2/N(C)c3ccccc3C2(C)C)cc1 | 7.3µM* | -10% | ? | -21% | 5.2µM* | -64*
CCN(CC)S(=O)(=O)c1cccc(C(=O)Nc2cc(C)nn2-c2ccccc2)c1 | 2% | 2% | -19% | -14% | ? | 22
SMILES | TDP1 cell CPT | HT1080 IDH1KD tx | ALOX12 inh | HT1080NT lethal | DT40 TDP1 no CPT | IL1B secr inh
Cc1ccccc1NCC(=O)N=Nc1c(O)[nH]c2ccc([N+](=O)[O-])cc12 | ? | -30% | -6% | ? | ? | 84
O=C(Nc1ccc(Cl)cc1)Nc1ccc2c(c1)OCO2 | -27% | -1% | 470% | -1% | -14% | -15
O=C1c2ccccc2C(=O)N1CCC#C/C=C1\c2ccccc2C(=O)N1c1ccccc1 | ? | -11% | 15% | 15% | 21µM* | 42
COc1ccc(CNC(=O)[C@H](C)N2C(=O)N3CCc4c([nH]c5ccccc45)[C@@]3(C)C2=O)cc1OC | 2.6µM* | -1% | 8% | -7% | 4.1µM* | 25
COCC(=O)NCCSc1c(C)[nH]c2ccccc12 | 2% | 4% | 4% | 18% | 8% | -4
Cc1cccc(N(Cc2ccccc2)C(=O)C2CCN(C(=O)c3ccccc3C)CC2)c1 | 12µM* | -10% | 324% | -1% | 5.8µM* | 0
Nc1ccc(/C=C/C(=O)c2ccc(Cl)cc2)cc1 | · | · | -72% | · | · | ·
COc1ccc(CC(N)c2csc(NC(=O)CCc3ccccc3)n2)cc1 (configuration not stated) | 23µM* | ? | -7% | ? | 21µM* | ?
Cc1cc(C)c(NC(=O)CC(C)(C)CC(=O)O)c(C)c1 | · | · | -41% | · | · | ·
CCOc1ccc(CCNC(=O)c2c(C)oc3ncn(CC(C)C)c(=O)c23)cc1OCC | -28% | · | -9% | · | ? | ·
CN(C)c1nccnc1OC1CCN(C(=O)c2ccccc2Br)C1 (configuration not stated) | · | · | 43% | · | · | ·
COc1ccccc1NS(=O)(=O)c1cccc(C(=O)NC2CCN(Cc3ccccc3)CC2)c1 | ? | -7% | · | ? | 23µM* | ?

Bioassay records: PubChem BioAssay, National Center for Advancing Translational Sciences (NCATS)
